Active and inactive are the calls of the source. How the source made its calls: active means hit-call score of the fitted dose curve at least 0.9, where 1 is the maximum; inactive means score below 0.9.
Assay: APR_HepG2_StressKinase_24hr: Apredica 24-hour HepG2 Assay for Stress Kinase (AID 2282922)
Conditions: HepG2 stress kinase (phospho-c-Jun) imaging, actives raise or lower the signal
Procedure: APR_HepG2_24hr is a cell-based, multiplexed-readout assay that uses HepG2, a human liver cell line, with measurements taken at 24 hours after chemical dosing in a 384-well plate.APR_HepG2_StressKinase_24hr is one of 10 assay component(s) measured or calculated from the APR_HepG2_24hr assay. It is designed to make measurements of enzyme activity, a form of enzyme reporter, as detected with fluorescence intensity signals by HCS Fluorescent Imaging technology.Data from the assay component APR_HepG2_StressKinase_24hr was analyzed into 1 assay endpoint. This assay endpoint, APR_HepG2_StressKinase_24hr, was analyzed with bidirectional fitting relative to DMSO as the negative control and baseline of activity. Using a type of enzyme reporter, measures of protein for gain or loss-of-signal activity can be used to understand the signaling at the pathway-level as they relate to the gene . Furthermore, this assay endpoint can be referred to as a primary readout, because this assay has produced multiple assay endpoints where this one serves a signaling function. To generalize the intended target to other relatable targets, this assay endpoint is annotated to the cell cycle intended target family, where the subfamily is stress response.
Cells were treated with dimethyl sulfoxide (DMSO) as a solvent control at a final concentration of 0.5% v/v or with compounds in DMSO with a resulting final DMSO concentration of 0.5% v/v. Compound treatment was done at concentrations of 0.39, 0.78, 1.56, 3.12, 6.24, 12.5, 25, 50, 100, and 200 uM in duplicate on each plate. Cells were treated with compounds for 1, 24, or 72 hr. Carbonyl […] m-chloro-phenylhydrazone (CCCP) and taxol were used as positive controls for mitochondrial function and cytoskeletal stability, respectively; DMSO served as the negative control for this experiment. Cells were fixed by the direct addition of 50 uL formaldehyde in Hank's Balanced Salt Solution (HBSS) to a final concentration of 3.7%. After incubation in the fixation medium for 30 min at room temperature (293-298 K), cells were rinsed twice with HBSS and treated with cell permeabilization buffer (16 uL of 0.5% Triton X-100) for 10 min at room temperature (293-298 K) before labeling. For mitochondrial membrane potential and mitochondrial measurements, pre-fixed cells were incubated with 50 uL of MitoTracker Red CMXRos (Invitrogen) at a concentration of 250 nM for 30 min before fixation. In the remaining cases, post-fixed cells were labeled by incubation with a multiplexed mixture of primary antibodies in HBSS for 60 min at room temperature (293-298 K) to detect immunoreactivity of c-Jun (1:500), phospho-histone H3 (1:100), phospho-histone H2A.x (1:200), p53 (1:400), alpha-tubulin (1:200) and Hoechst 33342 (2 ug/mL). Cells were labeled for multiplexed imaging on two separate plates: a) Hoechst 33342, MitoTracker Red, phospho-histone H3, and alpha-tubulin, and b) Hoechst 33342, phospho-histone H2A.x, and c-Jun. A final rinse with HBSS (50 uL) was performed before analysis. The primary and secondary antibodies for the proteins were phospho-histone H3 (rabbit anti-phospho-histone H3 and FITC-donkey anti-rabbit IgG), phospho-histone H2A.x (mouse anti-phospho-histone H2A.x and FITC-donkey anti-mouse IgG), c-Jun (rabbit anti-phospho-c-Jun and Cy3-donkey anti-rabbit IgG), p53 (sheep anti-p53 and Cy5-donkey anti-sheep IgG), alpha-tubulin (mouse anti-alpha-tubulin and Cy5-donkey anti-mouse IgG). These antibodies are available as the CellCiphr HepG2 assay kit (Millipore).Digital images of each well were captured using a Cellomics ArrayScan VTI (Thermo Scientific Cellomics) (0.8 NA objective, 0.63x optical coupler, and XF-93 filter set) at 20x magnification. The images were acquired using the autofocus feature of the ArrayScan instrument, which entails the following steps. First, the camera focuses on channel 1 (Hoechst 33342), where nuclei are identified. Second, a Z offset of 1 um is used for capturing mitochondria (MitoTracker Red). […]

Compound	outcome	AC50
CSC(=O)c1c(C(F)F)nc(C(F)(F)F)c(C(=O)SC)c1CC(C)C	inactive	
CCCCC(C#N)(Cn1cncn1)c1ccc(Cl)cc1 (stereo not given)	inactive	
COP(=S)(OC)SCn1nnc2ccccc2c1=O	inactive	
O=C1C2CC=CCC2C(=O)N1SC(Cl)(Cl)Cl (stereo not given)		28.1 µM (active)
CCCCOCN(C(=O)CCl)c1c(CC)cccc1CC	inactive	
CC(C)(C)C(=O)C(Oc1ccc(Cl)cc1)n1cncn1 (stereo not given)	inactive	
O=C(O)c1c(Cl)ccc2cc(Cl)cnc12	inactive	
CCOc1nc(F)cc2nc(S(=O)(=O)Nc3c(Cl)cccc3Cl)nn12	inactive	
CCSC(=O)N1CCCCCC1	inactive	
N#Cc1c(Cl)cccc1Cl	inactive	
CC1(C)C(C=C(Cl)Cl)C1C(=O)OC(C#N)c1cccc(Oc2ccccc2)c1 (stereo not given)	inactive	
CN/C(=N\[N+](=O)[O-])NCc1cnc(Cl)s1	inactive	
COP(=S)(OC)Oc1ccc([N+](=O)[O-])c(C)c1	inactive	
COCC(C)N(C(=O)CCl)c1c(C)csc1C (stereo not given)	inactive	
OC(c1ccc(Cl)cc1)(c1ccc(Cl)cc1)C(Cl)(Cl)Cl		107 µM (active)
CCC(C)n1c(=O)[nH]c(C)c(Br)c1=O (stereo not given)	inactive	
CNC(=O)Oc1cccc2ccccc12	inactive	
N#CN=C1SCCN1Cc1ccc(Cl)nc1	inactive	
COCc1cnc(C2=NC(C)(C(C)C)C(=O)N2)c(C(=O)O)c1 (stereo not given)	inactive	
COC(=O)NC(=S)Nc1ccccc1NC(=S)NC(=O)OC	inactive	

Compound	outcome	AC50
CC(C)Nc1nc(Cl)nc(NC(C)C)n1	inactive	
Clc1cccc(C(Cl)(Cl)Cl)n1	inactive	
CS(=O)(=O)c1ccc(C(=O)C2C(=O)CCCC2=O)c([N+](=O)[O-])c1	inactive	
Cn1c(-c2ccccc2)cc(-c2ccccc2)[n+]1C	inactive	
CCOP(=S)(OCC)Oc1nc(Cl)n(C(C)C)n1	inactive	
COC(=O)NS(=O)(=O)c1ccc(N)cc1	inactive	
CO/N=C(/C1=NOCCO1)c1ccccc1Oc1ncnc(Oc2ccccc2Cl)c1F	inactive	
O=C(Nc1ccccc1-c1ccc(Cl)cc1)c1cccnc1Cl	inactive	
CC1(C)CON(Cc2ccccc2Cl)C1=O	inactive	
CC(C)=CC1C(C(=O)OCc2coc(Cc3ccccc3)c2)C1(C)C (stereo not given)	inactive	
CCN(CC)C(=O)C(C)Oc1cccc2ccccc12 (stereo not given)	inactive	
Cc1ccc(N=CN(C)C=Nc2ccc(C)cc2C)c(C)c1	inactive	
O=P(O)(O)CCCl	inactive	
CCOc1nc(C(Cl)(Cl)Cl)ns1	inactive	
CCOc1cc(C(C)(C)C)ccc1C1COC(c2c(F)cccc2F)=N1 (stereo not given)	inactive	
CCN(CC)c1nc(C)cc(OP(=S)(OC)OC)n1	inactive	
CC(C)N1C(=O)N(c2ccccc2)CSC1=NC(C)(C)C	inactive	
CN=C=S	inactive	
CCOP(=O)(OCC)Oc1nc(Cl)c(Cl)cc1Cl	inactive	
CC(C)N1C(=O)c2ccccc2NS1(=O)=O	inactive	

— PubChem BioAssay (EPA / NIEHS)
